The record followed here is PubChem BioAssay AID1851 (National Center for Advancing Translational Sciences (NCATS), 2009).

In all, about 16,000 compounds went through this assay and about 5,700 (36%) were called active. Another 24% or so got no clear call; they are omitted. Calls come from the whole dose curve; as a rule, active = well fitted curve in the direction sought with a large enough effect; inconclusive = small, poorly fitted or top-dose-only effect, or effect the other way; inactive = no such curve, though single readings can be large or run the other way. Some of the results follow.
% is set by controls: 0 for no effect and ±100 for the full control effect.

Cytochrome P450 1A2 (Homo sapiens), sequence (P05177 whole entry, looked up): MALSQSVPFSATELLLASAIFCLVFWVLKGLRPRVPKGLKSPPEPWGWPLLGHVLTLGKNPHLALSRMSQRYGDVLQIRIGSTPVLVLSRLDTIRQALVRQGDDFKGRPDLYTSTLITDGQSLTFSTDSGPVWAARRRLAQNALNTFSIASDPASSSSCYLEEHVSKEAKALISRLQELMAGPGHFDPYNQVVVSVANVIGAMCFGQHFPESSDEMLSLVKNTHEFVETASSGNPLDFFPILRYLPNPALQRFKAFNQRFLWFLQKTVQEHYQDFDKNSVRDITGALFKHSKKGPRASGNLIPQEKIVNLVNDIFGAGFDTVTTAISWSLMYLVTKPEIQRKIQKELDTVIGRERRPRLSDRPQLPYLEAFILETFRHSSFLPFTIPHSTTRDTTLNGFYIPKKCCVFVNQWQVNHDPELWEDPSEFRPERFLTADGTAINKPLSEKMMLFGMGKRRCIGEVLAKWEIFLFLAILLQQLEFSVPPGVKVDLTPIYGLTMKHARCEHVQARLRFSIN

The experiment addresses Cytochrome P450 1A2 (Homo sapiens) (UniProt P05177). Put plainly: Cytochrome panel assay with activity outcomes. The following applies: recombinant CYP, pro-luciferin dealkylation, luminescence, p450-cyp1a2; series mostly up to 57.1 µM.
`c1ccc(C(c2ccccc2)N2CCC3(CCNCC3)CC2)cc1`: the AC50 (in general, the concentration giving half of the maximal activity seen) was “inactive”.
Regarding `C=CC[C@@H]1C=C[C@H](O/N=C\[C@@H](C)[C@H](OCc2ccccc2)C(C)C)[C@H](CO)O1`, the activity, negative = inhibition was 9.01% [at 11.4 µM] (inactive).
For the compound `CC(=O)c1c(C(C)=O)c(C)n(NC(=O)c2ccccc2Cl)c1C`, the AC50 entry was “inactive”.
In the case of `COc1ccc2c(c1[N+](=O)[O-])CCC/C2=N/OC(=O)c1cccc2ccccc12`, the AC50 is 0.794 µM (active).
Still for that read-out and setting: the same measure for `COc1cccc(/C=N/n2nnc3c(cnn3-c3ccccc3)c2=O)c1`: “inactive”; for `COc1cc(C)c(Br)cc1S(=O)(=O)NCc1ccccc1`: 10 µM (active).
Regarding `COc1cc(/C=C2/C(=N)N3OC(C)=CC3=NC2=O)ccc1OCCOc1ccc(C)cc1`, the AC50 result was “inactive”.
As for `CCOc1cc2c(C)cc(=O)oc2cc1Cl`, the AC50 is 0.501 µM (active).
Still for that read-out and setting: the same measure for `CC(=O)Nc1nnc(CCN2CCCCC2)s1`: “inactive”.
The same measure, in the same setting: the same measure for `COc1ccc(Cc2nnc(NC(=O)c3ccc(Cl)c([N+](=O)[O-])c3)s2)cc1`: “inactive”; for `Cc1n[nH]c(=S)n1/N=C/c1ccccc1OCc1ccc(Cl)cc1`: 1.58 µM (active); for `CCc1cccc2c(C=C(C#N)C#N)cn(CC(=O)N3CCCC3)c12`: “inactive”.
With `Cc1cc([N+](=O)[O-])c(C)c(Br)c1C`, the concentration at half-maximal activity (AC50) is 1 µM (active).
`C/C(=N\NC(=O)c1cccc(Cl)c1)c1cccc(NC(=O)C(C)C)c1`: the concentration at half-maximal activity (AC50) is 5.01 µM (active).
Regarding `Nc1c(OCC(=O)O)ccc2cc(S(=O)(=O)O)ccc12`, the activity, negative = inhibition is -5.41% [at 11.4 µM] (inactive).
Turning to `CCCCCCCCCCCCCCCCCCNC(=O)OC[C@@H](COP(=O)([O-])OCC[n+]1ccsc1)OC`, the AC50 result is “inactive”.
As to `Cc1cccc(OCCCC(=O)Nc2ccc(N3CCCCC3)cc2)c1`, the AC50 entry was “inactive”.
The same measure, in the same setting: in the case of `O=C(CN1CCN(c2ncccn2)CC1)NCCC1=CCCCC1` it was 1.58 µM (active).
As to `N[C@@H](C(=O)O)[C@H](CC(=O)O)c1ccc(Cl)cc1`, the AC50 result is “inactive”.
With `O=C(c1cc2sccc2n1Cc1ccccc1)N1CCN(c2nc3ccccc3s2)CC1`, the AC50 entry was “inactive”.
For the compound `O=C1CCCC=C1[C@@H](O)CCOC(c1ccccc1)(c1ccccc1)c1ccccc1`, the activity, negative = inhibition was -6.79% [at 11.4 µM] (inactive).
Turning to `CC(C)Cn1c(C(C)C)nc([N+](=O)[O-])c1S(=O)(=O)c1ccc(F)cc1`, the AC50 entry was “inactive”.
With `COc1cccc(-c2cc(NCc3ccccc3)ncn2)c1`, the concentration at half-maximal activity (AC50) was 2 µM (active).
Take `N#CCCn1c(=O)cnc2cnc(OCc3ccccc3)nc21`: the AC50 was 12.6 µM (active).
On the same count and under the same terms, the same measure for `CSc1nc(Oc2ccc(=O)[nH]n2)nc(N(C)C)n1`: “inactive”.
With `COC(=O)N1CCC2(CCCN(Cc3ccc(C#N)cc3)C2)CC1`, the AC50 result is “inactive”.
In the case of `COC(=O)NCC(c1cccnc1)N1CCN(c2ccccc2OC)CC1` (configuration not stated), the AC50 entry was “inactive”.
Consider `O=C(c1csnn1)N1CCC2(CC1)CCN(c1ncccn1)CC2`, for which the AC50 entry was “inactive”.
Same read-out and setting: the same measure for `N#C/C(=C\c1ccc(O)c(O)c1)C(=O)Nc1ccccc1`: 0.501 µM (active).
Take `CC(C)CN1CCC2(CC1)CCN(S(=O)(=O)c1ccccc1)CC2`: the AC50 entry was “inactive”.
For the compound `COc1ccc(CNc2ccnc(-c3ccccc3C(F)(F)F)n2)c(OC)c1`, the AC50 is 15.8 µM (active).
In the case of `Cc1ccc(N2CC(C(=O)Nc3cc(C)on3)CC2=O)cc1` (configuration not stated), the AC50 result is “inactive”.
`COc1ccccc1NC(=O)c1sc2ncn(Cc3ccccc3C)c(=O)c2c1C`: the AC50 was 3.16 µM (active).
As for `Cc1ccc(OC(=O)c2ccc(N3CCOCC3)c([N+](=O)[O-])c2)cc1`, the AC50 result is “inactive”.
For the compound `COc1ccc(NC(=O)COC(=O)Cn2c(C)nc3ccccc32)cc1OC`, the AC50 result was “inactive”.
The same measure, in the same setting: the same measure for `Nc1ccc(S(=O)(=O)Nc2ccc(Cl)nn2)cc1`: “inactive”.
In the case of `CC(=O)C[C@H](c1ccc([N+](=O)[O-])cc1)c1c(O)c2ccccc2oc1=O`, the activity, negative = inhibition was -0.353% [at 25.6 µM] (inactive).
In the case of `Cn1cc(-c2nc3cnc(N4CCNCC4)nc3n(C3CC3)c2=O)c2ccccc21`, the AC50 is 12.6 µM (active).
With `O=C(/C=C\c1ccc(O)c(O)c1)O[C@@H]1C[C@](O)(C(=O)O)C[C@@H](O)[C@@H]1O`, the AC50 entry is “inactive”.
In the case of `CC(C)CN=C(N)N=C(N)N`, the activity, negative = inhibition is -9.85% [at 11.4 µM] (inactive).
On the same count and under the same terms, the same measure for `O=C(O)CCSCc1ccccc1`: -20.7% [at 11.4 µM] (inactive).
For the compound `COc1ccccc1-c1nc(N2CCOCC2)c2ccccc2n1`, the concentration at half-maximal activity (AC50) is 0.501 µM (active).
As to `CCN1C(=O)/C(=C/C=C2/SCCN2C)SC1=S`, the concentration at half-maximal activity (AC50) was 1 µM (active).
On to `Cc1cccc(Nc2ccccc2C(=O)OCC(=O)N(C)C2CCS(=O)(=O)C2)c1C` (configuration not stated), for which the AC50 result is “inactive”.
Consider `CC(=O)Nc1ccc(N2C(=O)CC(c3ccccc3)CC2=O)cc1`, for which the AC50 result is “inactive”.
Still for that read-out and setting: in the case of `N/N=C1/c2ccccc2N[C@H]1OC(=O)Nc1ccccc1` it was 0.501 µM (active).
`CC(C)=CCC/C(C)=C/CO/N=C1/C[C@@H](O)[C@@H](O)[C@@H]2[C@@H]3C(=O)N(C4CCCCC4)C(=O)[C@H]3CC[C@@H]12`: the activity, negative = inhibition was -3% [at 11.4 µM] (inactive).
In the case of `COc1ccc(-c2nn(-c3ccccc3)cc2/C=N/NC(=O)c2ccc3c(c2)OCO3)cc1`, the AC50 entry is “inactive”.
On to `Cc1ccc(=O)n(-c2ccccc2)c1`, for which the AC50 was 31.6 µM (active).
On the same count and under the same terms, the same measure for `CC(=O)Nc1ccc(NC(=O)C/C(C)=N/NC(=O)C(=O)N2CCCC2)cc1`: “inactive”; for `COc1ccc(NC(=O)c2cc(-c3ccccc3Cl)no2)cc1`: 2.24 µM (active); for `O=C(NNC(=S)NC(=O)c1cccnc1)c1ccccc1`: “inactive”.
With `O=C(O)/C(=C\c1ccccc1)c1ccccc1`, the activity, negative = inhibition is -20.8% [at 11.4 µM] (inactive).
Consider `c1ccc2c(CN3CCN(Cc4c[nH]c5ccccc45)CC3)c[nH]c2c1`, for which the activity, negative = inhibition is -18.1% [at 2.29 µM] (inactive).
Consider `Cc1ccc(C)c(S(=O)(=O)NC(CC(C)C)C(=O)O)c1` (configuration not stated), for which the AC50 result is “inactive”.
Regarding `Cc1ccc2nc(NC(=O)COC(=O)c3ccc(Br)o3)sc2c1`, the AC50 was 4.47 µM (active).
Regarding `COC(=O)c1cc(NC(=O)CC2NC3CCCCC3NC2=O)cc(C(=O)OC)c1` (configuration not stated), the AC50 entry was “inactive”.
The same measure, in the same setting: the same measure for `COc1ccc(/C=N/NC(=O)c2ccn[nH]2)cc1COc1ccc(F)cc1`: 8.91 µM (active); for `CC(C)(C)n1nc2c(c1NC(=O)c1ccc(S(=O)(=O)N3CCCCC3)cc1)CS(=O)C2` (configuration not stated): “inactive”; for `CCCC/C=C/C(NC(=O)c1cccs1)c1ccccc1` (configuration not stated): 1.58 µM (active).
Consider `Cc1csc(NC(=O)Cc2c[nH]c3ccccc23)n1`, for which the AC50 was 11.2 µM (active).
Consider `Nc1ccc(N(c2ccccc2)c2ccc(N)cc2)cc1`, for which the AC50 is 17.8 µM (active).
